Entries with a potency or affinity are not part of this list. A number with no mark means an inactive call. No rule for the calls is given here.
Assay: Venezuelan equine encephalitis virus CPE inhibition in Vero cells, confirmatory stage (AID 2409)
Settings: VEEV-infected Vero cells; series mostly up to 66.6 µM; CPE inhibition: at the top concentration

SMILES	CPE inhibition
O=c1c2c(F)cccc2nc2n1CCC2	-5.78%
O=C(CSc1nc2ccccc2c(=O)n1-c1ccc(F)cc1F)Nc1ccc2c(c1)CCC2	2.77% [at 134 µM]
COc1ccc(-c2csc(N(C)C(=O)c3ccccc3Cl)n2)cc1	-57.3%
O=C(CSc1nc2ccccc2c(=O)n1-c1ccc(F)cc1F)Nc1ccc(N2CCOCC2)cc1	-5.87% [at 134 µM]
CC1(O)c2cc(Br)ccc2N=C2CCCN21 (stereo not given)	-18%
O=C(CSc1nc2ccccc2c(=O)n1-c1ccc(F)cc1)Nc1ccc2c(c1)OCCO2	-20.3%
OC1c2cc(Br)ccc2N=C2CCCCN21 (stereo not given)	-26.5% [at 134 µM]
O=C(CSc1nc2ccccc2c(=O)n1-c1ccc(Cl)c(Cl)c1)Nc1ccc2c(c1)CCC2	-27.2%
O=C(CSc1nc2ccc(F)cc2c(=O)n1-c1ccccc1)Nc1ccc2c(c1)CCC2	-96.1% [at 134 µM]
CC(=O)Nc1ccc2nc3n(c(=O)c2c1)CCC3	-33.2%
OC1c2cc(I)ccc2N=C2CCCN21 (stereo not given)	-61.1% [at 134 µM]
OC1c2cc(Br)ccc2N=C2CCCCCN21 (stereo not given)	-33.9% [at 134 µM]
OC1c2c(F)cccc2N=C2CCCCCN21 (stereo not given)	-30.5% [at 134 µM]
COc1cccc(-n2c(SCC(=O)Nc3ccc4c(c3)CCC4)nc3ccccc3c2=O)c1	-32.3%
Cc1cccc2c(=O)n3c(nc12)CCC3	-4.01%
Cc1cccc2nc3n(c(=O)c12)CCC3	-1.93%
O=c1c2cccc(Cl)c2nc2n1CCC2	-11.8%
CC1CC(C)CN(C(=O)CSc2nc3ccccc3c(=O)n2-c2ccc(F)cc2)C1 (stereo not given)	-17.1%
O=C(CSc1nc2ccccc2c(=O)n1-c1ccccc1)Nc1ccc2c(c1)CCC2	-9.34%
OC1c2c(F)cccc2N=C2CCCCN21 (stereo not given)	-13.1% [at 134 µM]

— PubChem BioAssay AID2409 (Southern Research Specialized Biocontainment Screening …, 2010)
